The results in this text go back to PubChem BioAssay AID1697 (The Scripps Research Institute Molecular Screening Center, 2009).

Molecules are shown by their SMILES. The list shows a part of the results. A number with no mark means an inactive call. Calls of active or inactive are those of the source.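 How the source made its calls: active means percent activation above the mean of DMSO-only control wells plus 3 SD of those wells (cut at about 18% in these data); inactive means the rest.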

In this assay the target is Neuropeptide Y receptor type 1 (Homo sapiens) (UniProt P25929). Description: NPY-Y1 direct agonists without NPY, confirmation, counter-screen for NPY-Y1 potentiator project, cell-based, fluorescence (AID 1697).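 Further: cells challenged with isoproterenol plus Ro 20-1724 with no NPY in test wells; Y1 agonism lowers isoproterenol-driven cAMP and reduces probe fluorescence.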 The following applies: HEK293 Y1-CNGC, membrane potential fluorescence, agonist mode; at 3.6 µM; hits give high values.
Sequence of Neuropeptide Y receptor type 1 (Homo sapiens) (P25929 whole entry, looked up): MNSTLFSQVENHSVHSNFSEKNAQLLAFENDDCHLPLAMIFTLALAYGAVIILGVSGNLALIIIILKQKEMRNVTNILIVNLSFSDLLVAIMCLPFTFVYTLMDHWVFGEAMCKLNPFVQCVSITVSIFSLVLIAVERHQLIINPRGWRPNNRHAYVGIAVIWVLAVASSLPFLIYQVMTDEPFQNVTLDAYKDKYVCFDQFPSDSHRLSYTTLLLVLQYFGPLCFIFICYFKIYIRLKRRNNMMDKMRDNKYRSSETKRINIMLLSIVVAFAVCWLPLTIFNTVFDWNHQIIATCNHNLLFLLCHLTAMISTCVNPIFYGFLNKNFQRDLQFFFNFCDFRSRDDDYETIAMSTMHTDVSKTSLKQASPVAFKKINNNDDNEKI
As to `COC(=O)c1ccc(NC(=O)CN(c2ccc(C)cc2)S(=O)(=O)c2c(C)n[nH]c2C)cc1`, the activation was 45.3% (active).
Take `CCn1c2ccccc2c2cc(NC(=O)Nc3ccc([N+](=O)[O-])cc3C)ccc21`: the activation was 11.8%.
Regarding `N#Cc1ccc(C(=O)Nc2nc(-c3cccs3)c(C(=O)C(F)(F)F)s2)cc1`, the activation was -33.9%.
Consider `Cc1cccc(OCC(O)CN2CCN(CCN3C(=O)c4cccc5cccc(c45)C3=O)CC2)c1C` (stereo unspecified), for which the activation is 45.1% (active).
Take `Cc1ccccc1NCC(=O)N/N=C\c1ccc([N+](=O)[O-])s1`: the activation is 40% (active).
As to `CN1C(=O)c2ccccc2C(C(=O)NCCCN2CCCC2)C1c1c[nH]c2ccccc12` (stereo unspecified), the activation is -3%.
As for `CC1=C/C(=N\OS(=O)(=O)c2ccccc2)C=CC1=O`, the activation is 14.2%.
With `O=C1/C(=C/c2coc3ccc(O)cc3c2=O)SC(=S)N1c1ccccc1` the figure was 16.8%.
With `COCCn1nnnc1C(c1ccccc1Cl)N1CCN(c2ccccc2OC)CC1` (stereo unspecified) the figure was -0.37%.
As for `O=C(c1cccs1)N1CCN(C(=O)N2CCOCC2)CC1`, the activation is -8.38%.
On to `O=[N+]([O-])c1cc(Cl)cc(/C=N/NC(=S)Nc2cc(S(=O)(=O)N3CCOCC3)ccc2Cl)c1O`, for which the activation was 77% (active).
On to `CSc1nc(-c2ccco2)nn1C(=O)c1ccccc1Cl`, for which the activation is 28.5% (active).
Take `COC(=O)c1sc(-c2ccc(C(C)(C)C)cc2)cc1NC(=O)/C=C/C(=O)O`: the activation was 26.9% (active).
For the compound `O=C(Nc1ccccc1C(F)(F)F)c1cc(-c2ccc(O)cc2)on1`, the activation is 9.5%.
As to `O=C(Nc1ccc2c(c1)CCC2)c1cccc(S(=O)(=O)Nc2ccccc2Cl)c1`, the activation is 3.19%.
With `CC(=O)c1ccc(NC(=O)C2CC(=O)Nc3nc4ccccc4n32)cc1` (stereo unspecified) the figure was 38% (active).
